Assay outcomes (PubChem)
The list is not random: actives were taken first. Their share in the collection is about 19%.
HT1080 IDH1KD tx – qHTS for induction of synthetic lethality in tumor cells producing 2HG: qHTS for the HT-1080-IDH1KD cell line | Potency, µM (highest dose often 46.1 µM), most hits filed as cytotoxic | hit rate 2% among 360,000 | HT-1080 IDH1 knockdown viability, ATP luminescence, 48 h
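IDH1KD HT-1080 cells, 750/well, RPMI + 5% FBS; compound pinned after 2 h settling; 48 h, 37 °C; CellTiter-Glo luminescence; % activity normalised to DMSO and no-cell wells; curves fitted, classed by r2 and efficacy.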
TDP1 cell noCPT – qHTS for Inhibitors of human tyrosyl-DNA phosphodiesterase 1 (TDP1): qHTS in cells in absence of CPT | DT40 Tdp1-/- hTDP1 cells, no CPT, ATP luminescence, 48 h | Potency, µM (doses to about 46.2 µM), most hits filed as inhibitors | hit rate 15% among 420,000; also: nearly all actives have a fitted effect of over 55% in size
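Chicken DT40 Tdp1-/- cells complemented with human TDP1, screened without camptothecin (DMSO vehicle only), 400 cells/well. Compounds pin-transferred, cells incubated at 37 °C for at least 48 hr. Growth read as ATP-dependent luminescence (CellTiter-Glo, 30 min at RT).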
IL1B secr inh – qHTS for Inhibitors of Inflammasome Signaling: IL-1-beta AlphaLISA Primary Screen; THP-1 LPS/ATP IL-1B secretion, AlphaLISA, 16 h; active compounds read low; activity change, % at 57.5 µM; hit rate 4.7% among 360,000; in the data active = activity change below about -50%; inconclusive = mostly about -30% to -49%
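THP-1 cells pretreated 1 hr with compounds (up to 57.5 uM final), then stimulated with LPS (250 ng/mL final) plus ATP (1.25 mM final); secreted IL-1B measured by AlphaLISA after 16 hr, decreased signal indicating inhibition.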
TDP1 cell CPT – qHTS for Inhibitors of human tyrosyl-DNA phosphodiesterase 1 (TDP1): qHTS in cells in presence of CPT. chicken DT40 Tdp1-/-;hTDP1 cells + 20 nM CPT, ATP luminescence, 48 h. Potency, µM (titrated, usually from 46.2 µM), most hits filed as inhibitors. hit rate 12% among 420,000; also: nearly all actives have a fitted effect of over 55% in size
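Chicken DT40 Tdp1-/- cells stably complemented with human TDP1 were seeded at 400 cells/well in medium containing 20 nM camptothecin, exposed to pin-transferred compounds, and grown at 37 °C for at least 48 hr. Viability was read as ATP luminescence.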
HT1080-NT tox – qHTS for induction of synthetic lethality in tumor cells producing 2HG: qHTS for the HT-1080-NT fibrosarcoma cell line; hit rate 1.6% among 360,000; HT-1080-NT fibrosarcoma viability, CellTiter-Glo ATP luminescence, 48 h; AID 686970, 2013; Potency, µM (top dose mostly 46.1 µM), most hits filed as cytotoxic;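 also: NT is the 2HG producing partner of a matched IDH1 knockdown line; nearly all actives have a fitted effect of over 55% in size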
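Fibrosarcoma NT cells, 750 per well in 5% FBS RPMI, were exposed to compound for 48 hours. Viability: CellTiter-Glo luminescence.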
Hits are given with their value; i = inactive; ? = inconclusive; nt = no result given; ! = not active in a repeat. Unless noted, calls follow the shape of the dose curve; as a rule, active = well fitted curve in the direction sought with a large enough effect; inconclusive = small, poorly fitted or top-dose-only effect, or another doubt; inactive = no such curve, though single readings can be large; an effect the other way counts as inactive or inconclusive.

SMILES	HT1080 IDH1KD tx	TDP1 cell noCPT	IL1B secr inh	TDP1 cell CPT	HT1080-NT tox
Cc1cc(C)nc(NC(N)=NCCc2ccccc2)n1	23µM	2.9µM	-95	2.6µM	10µM
CCc1nc(SCC(=O)N2CCc3cc(OC)c(OC)cc3C2)c(C#N)cc1C	i	?	i	?	i
CSc1ccc(Cn2c(C)c(C(=O)NCc3cccc(C)c3)sc2=O)cc1	?	?	-65.2	23.1µM	i
CCCCNC(=O)c1cn(CC)c2ccc(S(=O)(=O)N3CCCC3)cc2c1=O	i	i	i	i	i
Cc1ccccc1-c1nc(NC(C)C)nc2ccsc12	i	?	i	?	i
CCOC(=O)C(C)Sc1ncc(-c2ccc(Cl)cc2)cn1 (configuration not stated)	i	i	i	4.6µM	i
Cc1cc(Nc2ccc3c(c2)OCCO3)c2cc(Cl)ccc2n1	i	14.6µM	-115.7	?	i
O=C(CN1C(=O)c2cccc3cccc(c23)C1=O)N1CCN(Cc2ccc3c(c2)OCO3)CC1	i	18µM	i	21µM	i
Cc1cc(=O)[nH]c(SCC(=O)Nc2ccccc2C)n1	i	i	i	i	i
COc1ccc(NC2=Nc3cccc4cccc2c34)cc1OC	i	25.9µM	?	23.1µM	i
N#CC1=C(N)N2C(=C(C#N)C13CCCC3)Nc1ccccc12	i	?	i	i	i
CC1CCCCC12NC(=O)N(CC(=O)N1CCN(Cc3ccc(C#N)cc3)CC1)C2=O (configuration not stated)	i	7.3µM	i	16µM	i
COc1ccc(CNC(=O)Nc2nc(C(N)Cc3ccc(Cl)cc3)cs2)cc1 (configuration not stated)	16.4µM	18.4µM	?	23.1µM	?
CC(C)CNS(=O)(=O)c1ccc(CCC(=O)N2CCN(c3ccccc3)CC2)cc1	i	?	i	?	i
CCOC(=O)c1c[nH]n2c(=S)ncnc12	i	?	i	i	i
COc1ccc(/C=C/C(=O)CCC(=O)O)cc1	i	i	i	i	i
O=C(NCc1ccncc1)c1ccc(Br)cc1	i	i	i	i	i
COc1ccc(-n2cc(-c3ccccc3)c3c(NC4CCCC4)ncnc32)cc1	nt	18µM	nt	23µM	nt
Cc1ccc(NC(=O)c2cccc(S(=O)(=O)N3CCc4ccccc4C3)c2)nc1	i	?	i	?	i
Cc1sc2ncn(CC(=O)N3CCN(c4ccc(Cl)cc4)CC3)c(=O)c2c1S(=O)(=O)N1CCN(c2ncccn2)CC1	nt	?	nt	12µM	nt
Cc1ccc(C)c(N2CCN(C3CCCCC3NS(=O)(=O)c3ccccc3)CC2)c1 (configuration not stated)	i	4.6µM	i	7.3µM	i
COc1cccc(C(=O)NCCS(=O)(=O)N2CCCC(C)C2)c1 (configuration not stated)	i	i	i	i	i
O=C(O)c1ccc(COc2ccccc2Cl)cc1	i	i	i	i	i
CC(C)(C)C(=O)N1CCN(c2nc3c(F)cccc3s2)CC1	nt	16µM	nt	16µM	nt
COc1ccc(CCNC(=O)COC(=O)COc2c(C)cc(C)cc2C)cc1OC	i	i	i	i	i
SMILES	HT1080 IDH1KD tx	TDP1 cell noCPT	IL1B secr inh	TDP1 cell CPT	HT1080-NT tox
CC(C)(C)c1nc(CN2CCCCC2)cc(CN2CCCCC2)c1O	i	?	i	18µM	i
Cc1cccc(NC(=S)NC2CCCCC2)n1	i	?	i	26µM	?
COc1ccc(C(CNC(=O)c2ccc(-c3nc4ccccc4s3)o2)N2CCCC2)cc1 (configuration not stated)	i	21µM	i	23µM	?
CCOC(=O)c1cnc2c(C)cccc2c1NCCc1ccc(OC)c(OC)c1	?	23.1µM	i	16.4µM	i
Cc1ccc2[nH]c3c(c2c1)CCN(C)C3	i	i	?	i	i
CCOc1ccc(Oc2cc(NC(=O)c3ccco3)cc([N+](=O)[O-])c2)cc1	i	16.4µM	i	i	i
CCOC(=O)C1CCN(C(c2cccc(F)c2)c2c(O)cc(C)n(Cc3ccco3)c2=O)CC1 (configuration not stated)	nt	i	nt	i	nt
Cc1ccc(NS(=O)(=O)c2ccc(C(=O)N3CCN(S(=O)(=O)c4ccccc4)CC3)cc2)cc1	i	7.3µM	i	12µM	i
CCOc1nc(C)ccc1-c1noc(-c2ccccc2OC)n1	i	?	i	i	i
O=Cc1cc(N=Nc2cccc(C(=O)O)c2)ccc1O	14.6µM	?	i	i	?
O=S(=O)(Nc1nc2ccccc2s1)c1cnc(Cl)c(Br)c1	i	?	i	23µM	i
CCn1cc(C(=O)NCCC(=O)NC(C)C)c(=O)c2cc3c(cc21)OCO3	i	i	i	i	i
CCSc1nc2sc3c(c2c(=O)n1-c1ccccc1)CCN(C(C)C)C3	i	21µM	i	10µM	i
CS(=O)(=O)N(CC(=O)NCc1ccco1)Cc1ccc(Cl)cc1	i	i	i	i	i
NC(CO)(CO)CO	nt	i	nt	i	nt
C[n+]1cccc2c(Br)ccc([O-])c21	i	i	i	i	i
Cc1ccccc1C(=O)Nc1sc2c(c1C(=O)N1CCC(C)CC1)CCC(C)C2 (configuration not stated)	nt	20.6µM	nt	14.6µM	nt
Cn1cc([N+](=O)[O-])c(C(=O)N(Cc2ccccc2)Cc2ccccc2)n1	i	25.9µM	i	?	i
CC(=O)c1c2c3c(cccc3n(C)c1=O)C(=O)c1ccccc1-2	i	i	i	i	i
CNC(=S)NCCc1ccccc1	i	i	i	i	i
CCOC(=O)c1c(C)oc2ccc(N(C(=O)Oc3ccccc3)S(=O)(=O)c3ccccc3)cc12	nt	i	nt	i	nt
COc1ccc(C2C(=O)N(C3CCCCC3)CC(=O)N2Cc2ccc3c(c2)OCO3)cc1 (configuration not stated)	i	?	i	?	i
CC(/C=C/c1ccccc1)=N\NC(=O)c1ccc(Br)cc1	i	?	i	?	i
CC1CCC(NC(=O)C(NC(=O)c2ccccc2)C(C)C)CC1 (configuration not stated)	i	i	i	i	i
